DT40 TDP1 CPT: qHTS for Inhibitors of human tyrosyl-DNA phosphodiesterase 1 (TDP1): qHTS in cells in presence of CPT. chicken DT40 Tdp1-/-;hTDP1 cells + 20 nM CPT, ATP luminescence, 48 h. Potency, µM (series often up to 46.2 µM), inactives show top-dose activity change, negative = growth inhibition, hits mostly inhibitors. hit rate 12% among 420,000. AID 686979, 2013; note: nearly all actives have a fitted effect of over 55% in size
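Chicken DT40 Tdp1-/- cells complemented with human TDP1, 400 cells/well, exposed to compounds plus 20 nM camptothecin for at least 48 h at 37 C; viability read as ATP content by CellTiter-Glo luminescence.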
DT40 TDP1 no CPT: qHTS for Inhibitors of human tyrosyl-DNA phosphodiesterase 1 (TDP1): qHTS in cells in absence of CPT | DT40 Tdp1-/- hTDP1 cells, no CPT, ATP luminescence, 48 h | Potency, µM (series often up to 46.2 µM), inactives show at the top dose activity change, negative = growth inhibition, most hits filed as inhibitors | hit rate 15% among 420,000 | AID 686978, 2013; note: nearly all actives have a fitted effect of over 55% in size
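Seeded 400 DT40-hTDP1 cells/well (vehicle DMSO, no 20 nM CPT); pinned compounds; ≥48 hr at 37 °C; CellTiter-Glo luminescence as viability measure.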
KB-3-1 tox: qHTS assay for MDR1-selective chemotherapeutics: Primary screen using the parental adenocarcinoma cell KB-3-1; KB-3-1 viability, CellTiter-Glo ATP luminescence, 72 h; Potency, µM (doses to about 46.1 µM), most hits filed as cytotoxic; hit rate 1.4% among 400,000; AID 1347075, 2019; note: nearly all actives have a fitted effect of over 60% in size
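Multi-concentration cytotoxicity screen in KB-3-1 cells grown in DMEM lacking phenol red with 10% FBS. After 72 h at 37 °C with compound, ATP-dependent luminescence was recorded.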
HT1080-NT tox: qHTS for induction of synthetic lethality in tumor cells producing 2HG: qHTS for the HT-1080-NT fibrosarcoma cell line. AID 686970, 2013. HT-1080-NT fibrosarcoma viability, CellTiter-Glo ATP luminescence, 48 h. Potency, µM (highest dose often 46.1 µM), inactives show at the top dose activity, negative = less viability, usual class: cytotoxic. hit rate 1.6% among 360,000;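 note: NT is the 2HG producing partner of a matched IDH1 knockdown line; 0% = DMSO-treated cells and -100% = media-only wells without cells; nearly all actives have a fitted effect of over 55% in size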
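Compounds were tested in concentration-response format on HT-1080-NT cells for 48 hours at 37 degrees C. Cell viability came from CellTiter-Glo luminescence; curves were classified by r2, response magnitude and activity.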
HT1080 IDH1KD tx: qHTS for induction of synthetic lethality in tumor cells producing 2HG: qHTS for the HT-1080-IDH1KD cell line. hit rate 2% among 360,000. HT-1080 IDH1 knockdown viability, ATP luminescence, 48 h. Potency, µM (doses to about 46.1 µM), for the others: at the top dose activity, negative = toxicity, actives largely listed as cytotoxic;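 note: 0% = DMSO wells and -100% = cell-free medium wells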
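CellTiter-Glo luminescence after 48 h compound exposure at 37 degrees C of IDH1-knockdown HT-1080 cells in 5% FBS RPMI. %Activity scaled between DMSO wells and cell-free media wells, with curves fitted and assigned curve classes.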
KB-V1 cytotox: qHTS assay for MDR1-selective chemotherapeutics: Primary screen using the drug-selected MDR subline cells KB-V1. KB-V1 MDR cells viability, CellTiter-Glo, 72 h. Potency, µM (series often up to 46.1 µM), most hits filed as cytotoxic. hit rate 3.4% among 400,000. AID 1347076, 2019; note: nearly all actives have a fitted effect of over 60% in size
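Luminescent ATP read-out (CellTiter-Glo, 10 min) measures survival of drug-selected KB-V1 MDR cells after 72 h, 37 degrees C compound exposure. Medium: phenol-red-free DMEM, 10% FBS. Values from fitted concentration-response curves.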
Starred values were filed as active, the others as inactive; i = inactive; u = inconclusive; x = not tested or not shown. The list is not random: actives were taken first. Their share in the collection is about 19%. Calls come from the whole dose curve; as a rule, active = well fitted curve in the direction sought with a large enough effect; inconclusive = small, poorly fitted or top-dose-only effect, or another doubt; inactive = no such curve, though single readings can be large; an effect the other way counts as inactive or inconclusive. Unless noted, % is set by controls: 0 for no effect and ±100 for the full control effect; potency is the fitted concentration of half-maximal effect.

SMILES | DT40 TDP1 CPT | DT40 TDP1 no CPT | KB-3-1 tox | HT1080-NT tox | HT1080 IDH1KD tx | KB-V1 cytotox
CCn1cc(C2CC(=O)NC2=O)c2ccccc21 (stereo not drawn) | -5% | 1% | i | 2% | -1% | i
CCn1nc(C(=O)Nc2nc(-c3ccccn3)cs2)c2ccccc2c1=O | 2.9µM* | 3.3µM* | i | 0% | -23% | i
CN(C)c1ccc(/C=C/c2ccnc3ccccc23)cc1Br | 8.9µM* | 7.1µM* | u | x | x | u
C[C@@H]1CN([C@H](C)CO)C(=O)c2cc(C#CC3CC3)cnc2O[C@H]1CN(C)S(C)(=O)=O | -13% | -16% | i | 2% | 8% | u
Cc1cccc(NC(=O)c2oc3ccccc3c2NC(=O)c2cc(=O)c3cc(Cl)ccc3o2)c1 | u | u | i | x | x | u
COc1ccc(CNC(=O)c2cc(-c3ccncc3)nc3c(C)cc(C)cc23)cc1OC | u | u | i | -18% | -10% | 23µM*
CCOC(=O)CNC(=O)C1CCCCC1 | -7% | 0% | i | x | x | u
CCOC(=O)C1CCN(c2ncnc3c2c(-c2ccccc2)cn3-c2ccc(Cl)cc2)CC1 | -9% | u | x | x | x | x
COc1cccc(CNC(=O)CCCC(=O)NC(C)CCc2ccccc2)c1 (stereo not drawn) | -8% | -21% | i | 0% | -1% | i
Nc1cc2c(cc1[N+](=O)[O-])-c1ccccc1C2=NO | 21µM* | 8.2µM* | i | 1% | -2% | i
CC(=O)c1ccc(NC(=O)c2ccc([N+](=O)[O-])o2)cc1 | 2.1µM* | 1.8µM* | u | u | 18µM* | u
COc1ccc(N2C(=O)C(CC(=O)Nc3ccccc3)N(CCC3=CCCCC3)C2=O)cc1 (stereo not drawn) | 21µM* | 18µM* | i | x | x | i
CCOC(=O)[C@]12CCC=C1N(Cc1ccco1)C(=O)[C@H](CC(=O)NCc1cccc3ccccc13)C2 | -16% | -17% | i | 1% | -8% | u
CC(C)C(=O)N1CCN(c2ccccc2NC(=O)c2cccc(Cl)c2)CC1 | u | 16µM* | i | -2% | -1% | i
O=C(c1ccccc1)c1ccc2nc(N3CCN(C(=O)c4ccco4)CC3)c3nncn3c2c1 | 23µM* | 13µM* | i | 6% | -9% | i
Cc1cccc(C)c1NC(=O)COC(=O)CN1C(=O)C2CCCCC2C1=O (stereo not drawn) | u | -29% | i | 6% | 2% | i
COCCCNc1nc2c(c(=O)n(C)c(=O)n2C)n1Cc1ccccc1 | 16µM* | 12µM* | i | x | x | i
CC(C)Cc1nnc(NC(=O)CCC(=O)N2CCN(Cc3ccc(F)cc3)CC2)s1 | u | -4% | i | 13% | 0% | i
C[C@H](CO)N1C[C@H](C)[C@@H](CN(C)C(=O)Nc2cc(F)ccc2F)Oc2ncc(-c3cccc(F)c3)cc2C1=O | u | u | i | -8% | -1% | i
CCc1ccc(S(=O)(=O)/N=C2/C=C(Sc3ncn[nH]3)C(=O)c3ccccc32)cc1 | 0.65µM* | 0.73µM* | i | 5.8µM* | 5.2µM* | i
CN(C(=O)C(=O)Nc1ccc2nc3n(c(=O)c2c1)CCCCC3)c1cccc(C(F)(F)F)c1 | 4% | -1% | i | x | x | i
NC(Cc1ccc(Cl)cc1)c1csc(Nc2cc(Oc3ccccc3)ncn2)n1 (stereo not drawn) | -106% | u | u | 18µM* | 18µM* | u
CCc1cc2c(=O)n(Cc3ccco3)c(SCC(=O)N3CCCc4ccccc43)nc2s1 | 26µM* | u | i | -17% | -21% | i
CC(C)(C)NC(=O)C(c1ccncc1)n1c(=O)c(-c2cc3ccccc3[nH]2)nc2ccccc21 (stereo not drawn) | 23µM* | 16µM* | i | u | u | u
CN1CCCC1CCNS(=O)(=O)c1ccc(Br)cc1 (stereo not drawn) | u | 9.2µM* | i | u | u | i
SMILES | DT40 TDP1 CPT | DT40 TDP1 no CPT | KB-3-1 tox | HT1080-NT tox | HT1080 IDH1KD tx | KB-V1 cytotox
CCN(CC)c1ccc(/C=C/c2ccccn2)cc1 | 0.18µM* | 0.28µM* | 0.33µM* | x | x | i
CCOc1cc(CN2CCCC(C(=O)c3cccc(C(F)(F)F)c3)C2)ccc1O (stereo not drawn) | u | 26µM* | i | -10% | -10% | i
CCN(C(=O)C1=COCCO1)c1nc2c(C)cccc2s1 | -1% | -10% | i | -4% | -1% | i
Cc1ccsc1/C=N/N=C/c1sccc1C | -16% | u | i | 0% | 1% | i
CC(CCc1ccccc1)NC(=O)COc1ccc(S(=O)(=O)N2CCOCC2)cc1[N+](=O)[O-] (stereo not drawn) | u | u | i | -12% | -13% | 21µM*
CN(C)c1oc(/C=C/c2ccccc2)nc1C#N | -21% | -24% | i | -3% | -1% | u
Cc1cccc(N2CCN(c3nc4ccc(C(=O)c5ccccc5)cc4n4cnnc34)CC2C)c1 (stereo not drawn) | 18µM* | 13µM* | i | x | x | i
Cc1onc(-c2ccccc2)c1C(=O)N1CCC(C)(C(=O)NS(=O)(=O)C2CC2)C1 (stereo not drawn) | 11% | 17% | i | 15% | 9% | i
O=C(N1CCOCC1)N1CCN(c2nc(-c3ccccc3)cs2)CC1 | -25% | u | i | 4% | 5% | 21µM*
O=C(Nc1ncc(Cc2ccc(SC(F)F)cc2)s1)c1ccc(OC(F)F)cc1 | 1.3µM* | 1µM* | 0.21µM* | 0.073µM* | 0.046µM* | 0.33µM*
CN(C)c1ccc(/C=C/c2ccc3ncccc3c2)cc1 | u | u | i | x | x | i
CC1NC(=O)c2cccnc2-n2c1nc1cc(F)ccc1c2=O (stereo not drawn) | -6% | u | i | 12% | 9% | i
Cc1ccc(C(c2nnnn2CS(=O)(=O)c2ccc(C)cc2)N2CCCC2)cc1 (stereo not drawn) | -27% | 1% | i | 10% | 7% | i
Cc1nc([N+](=O)[O-])c(C(=O)OCc2ccc(C#N)cc2)n1C | -3% | 0% | i | 7% | 16% | i
CN1C(C(=O)Nc2cccc(O)c2)=CC(c2ccco2)=NS1(=O)=O | -27% | -12% | i | -11% | -9% | i
